Reference: PubChem BioAssay
Values joined by “and” are separate entries in the source; they are usually repeats but may differ in a detail not shown here. Equal values may be shown once. Active and inactive are the calls of the source.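 Rule for the calls, unless noted: active = visually confirmed hit in the image check and inhibition above 20%; inconclusive = visually confirmed hit but inhibition not above 20%; inactive = no visual hit in the image check.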

experiment: inhibitors of mutant huntingtin aggregation, primary screen, imaging, exon1htt(103Q)mCFP cells, high-content imaging (AID 483;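 active = visual image review flags a hit and inhibition of aggregation exceeds 20%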;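 note: compound exposure lasted 3 days before fixation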;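 for nuclei count: percent of the per-plate median nuclei count of sample wells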); conditions: exon1htt(103Q)mCFP cell line, aggregate imaging, at 2 µM; inhibition of aggregation: stronger effect = higher value; nuclei count: measured here: cell count, toxicity

SMILES	inhibition of aggregation	nuclei count
CCCC(C)(COC(N)=O)COC(=O)NC(C)C (configuration not stated)	18.2% (inactive)	100%
COc1ccc(Cc2nccc3cc(OC)c(OC)cc23)cc1OC	-8.7% (inactive)	110%
C[N+]1(C)[C@@H]2CC[C@H]1CC(OC(=O)C(CO)c1ccccc1)C2 (some centres not stated)	-2.8% (inactive)	112%
CC[C@@H]1C(=O)OC[C@@H]1Cc1cncn1C	8.3% (inactive) and -13.2% (inactive)	112% and 101%
c1ccc2c(c1)OCC(C1=NCCN1)O2 (configuration not stated)	2.2% (inactive)	109%
O=C(COc1ccc2ccccc2c1)N1CCN(C2CCN(Cc3ccccc3)CC2)CC1	2.5% (inactive)	75.6%
C[C@]12CCC(=O)C=C1CC[C@@H]1[C@@H]2CC[C@]2(C)C(=O)CC[C@@H]12	16.3% (inactive)	88.1%
CN(C)[C@@H]1C(=O)C(C(N)=O)=C(O)[C@@]2(O)C(=O)C3=C(O)c4c(O)cccc4[C@@](C)(O)[C@H]3[C@H](O)[C@@H]12	62.6% (active)	102%
O=c1[nH]c2ccccc2n1CCCN1CCC(n2c(=O)[nH]c3cc(Cl)ccc32)CC1	13.3% (inactive)	79.8%

experiment: inhibitors of E-selectin induction by TNFa, primary screen, imaging, HUVEC, immunofluorescence, MLSMR starter and 10KST1 sets (AID 487); conditions: HUVEC TNFalpha-induced E-selectin immunofluorescence imaging, at 2 µM; inhibition: stronger effect = higher value; nuclei count: measured here: cell number, toxicity;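 for inhibition: signal is fraction of cell area covered by stained E-selectin grains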;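 for nuclei count: 100% = median nuclei count of all wells on the same plate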

SMILES	inhibition	nuclei count
O=C1CC[C@@]2(O)[C@H]3Cc4ccc(O)c5c4[C@@]2(CCN3CC2CC2)[C@H]1O5	-64.2% (inactive)	120%
CCCC(C)(COC(N)=O)COC(=O)NC(C)C (configuration not stated)	0.8% (inactive)	106%
COc1ccc(Cc2nccc3cc(OC)c(OC)cc23)cc1OC	-204% (inactive)	140%
C[N+]1(C)[C@@H]2CC[C@H]1CC(OC(=O)C(CO)c1ccccc1)C2 (some centres not stated)	-82.3% (inactive) and -114% (inactive)	123% and 124%
COc1ccc2c(c1)c(C(=O)O)c(C)n2CC(C)C	37.7% (inactive)	86.4%
O=P(c1ccccc1)(c1ccccc1)N1CCCCC1	-13.6% (inactive)	99.1%
CC[C@@H]1C(=O)OC[C@@H]1Cc1cncn1C	-46.3% (inactive) and -64.9% (inactive)	122% and 127%
c1ccc2c(c1)OCC(C1=NCCN1)O2 (configuration not stated)	-66.1% (inactive)	128%
O=C(COc1ccc2ccccc2c1)N1CCN(C2CCN(Cc3ccccc3)CC2)CC1	-123% (inactive)	138%
CC(=O)CC(C)(C)n1c[n+](C)nn1	-59% (inactive)	155%
C[C@]12CCC(=O)C=C1CC[C@@H]1[C@@H]2CC[C@]2(C)C(=O)CC[C@@H]12	-105% (inactive)	117%
CN(C)[C@@H]1C(=O)C(C(N)=O)=C(O)[C@@]2(O)C(=O)C3=C(O)c4c(O)cccc4[C@@](C)(O)[C@H]3[C@H](O)[C@@H]12	-42.6% (inactive)	123%
O=c1[nH]c2ccccc2n1CCCN1CCC(n2c(=O)[nH]c3cc(Cl)ccc32)CC1	-81.4% (inactive)	120%
Cn1c(O)c(C(=O)c2ccccc2Cl)c(=O)n(C)c1=O	35.3% (inactive)	79.3%

experiment: DUSP6 inhibitors restoring Erk phosphorylation by chemical complementation, primary imaging in DUSP6-transfected HeLa (AID 609); conditions: HeLa MKP-3 transfected, phospho-Erk imaging KS statistic; measured here: cell density z-score; at 10 µM

SMILES	z-score
O=C1CC[C@@]2(O)[C@H]3Cc4ccc(O)c5c4[C@@]2(CCN3CC2CC2)[C@H]1O5	1.03
CCCC(C)(COC(N)=O)COC(=O)NC(C)C (configuration not stated)	-1.69
COc1ccc(Cc2nccc3cc(OC)c(OC)cc23)cc1OC	1.76
C[N+]1(C)[C@@H]2CC[C@H]1CC(OC(=O)C(CO)c1ccccc1)C2 (some centres not stated)	-1.12 and 0.779
COc1ccc2c(c1)c(C(=O)O)c(C)n2CC(C)C	-0.228
O=P(c1ccccc1)(c1ccccc1)N1CCCCC1	-0.682
c1ccc2c(c1)OCC(C1=NCCN1)O2 (configuration not stated)	0.816
O=C(COc1ccc2ccccc2c1)N1CCN(C2CCN(Cc3ccccc3)CC2)CC1	0.592
CC(=O)CC(C)(C)n1c[n+](C)nn1	0.619
C[C@]12CCC(=O)C=C1CC[C@@H]1[C@@H]2CC[C@]2(C)C(=O)CC[C@@H]12	-1.04
CN(C)[C@@H]1C(=O)C(C(N)=O)=C(O)[C@@]2(O)C(=O)C3=C(O)c4c(O)cccc4[C@@](C)(O)[C@H]3[C@H](O)[C@@H]12	1.9
O=c1[nH]c2ccccc2n1CCCN1CCC(n2c(=O)[nH]c3cc(Cl)ccc32)CC1	-1.29
Cn1c(O)c(C(=O)c2ccccc2Cl)c(=O)n(C)c1=O	-0.324

same assay, conditions: HeLa MKP-3 transfected, phospho-Erk imaging KS statistic; measured here: nuclear c-Myc green intensity z-score; at 10 µM

SMILES	z-score
O=C1CC[C@@]2(O)[C@H]3Cc4ccc(O)c5c4[C@@]2(CCN3CC2CC2)[C@H]1O5	0.419
CCCC(C)(COC(N)=O)COC(=O)NC(C)C (configuration not stated)	0.189
COc1ccc(Cc2nccc3cc(OC)c(OC)cc23)cc1OC	-0.33
C[N+]1(C)[C@@H]2CC[C@H]1CC(OC(=O)C(CO)c1ccccc1)C2 (some centres not stated)	0.388 and 0.223
COc1ccc2c(c1)c(C(=O)O)c(C)n2CC(C)C	-1.03
O=P(c1ccccc1)(c1ccccc1)N1CCCCC1	-0.604
c1ccc2c(c1)OCC(C1=NCCN1)O2 (configuration not stated)	-0.0814
O=C(COc1ccc2ccccc2c1)N1CCN(C2CCN(Cc3ccccc3)CC2)CC1	-1.17
CC(=O)CC(C)(C)n1c[n+](C)nn1	-0.892
C[C@]12CCC(=O)C=C1CC[C@@H]1[C@@H]2CC[C@]2(C)C(=O)CC[C@@H]12	-1.5
CN(C)[C@@H]1C(=O)C(C(N)=O)=C(O)[C@@]2(O)C(=O)C3=C(O)c4c(O)cccc4[C@@](C)(O)[C@H]3[C@H](O)[C@@H]12	-1.29
O=c1[nH]c2ccccc2n1CCCN1CCC(n2c(=O)[nH]c3cc(Cl)ccc32)CC1	0.926
Cn1c(O)c(C(=O)c2ccccc2Cl)c(=O)n(C)c1=O	0.445
